In PubChem BioAssay AID504381 (The Scripps Research Institute Molecular Screening Center, 2011) one finds inhibition data, which are given here for 1 molecule.

Molecules are shown by their SMILES. A number with no mark means an inactive call. How the calls were made is not given here.

The assay concerns BZP Rat Brain Site. Briefly: radioligand displacement at receptors and transporters – biochemical, PDSP panel, Set 2, late-stage follow-up (AID 504381). The following applies: PDSP radioligand binding panel, at 10 µM, active compounds read high. (Displacement assays read how much labelled ligand stays bound in the presence of the test substance.)

For the molecule `CC(=O)c1ccc2c(c1)Nc1ccccc1S2`, the inhibition was 11.4%.

As a reminder, the inhibition is how much of the control response was suppressed.
